Consider three compounds from PubChem BioAssay AID493042 (Johns Hopkins Ion Channel Center, 2011).

Entries with a potency or affinity are not part of this list. Unmarked numbers belong to inactive results.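 Rule for the calls: active = potentiation or inhibition seen at some tested dose and a dose response curve obtained; inactive = no potentiation or inhibition at any dose, or no curve.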

Sequence of Potassium voltage-gated channel subfamily KQT member 1 (Homo sapiens) + Potassium voltage-gated channel subfamily E member 1 (Homo sapiens) (O88943 whole entry, looked up): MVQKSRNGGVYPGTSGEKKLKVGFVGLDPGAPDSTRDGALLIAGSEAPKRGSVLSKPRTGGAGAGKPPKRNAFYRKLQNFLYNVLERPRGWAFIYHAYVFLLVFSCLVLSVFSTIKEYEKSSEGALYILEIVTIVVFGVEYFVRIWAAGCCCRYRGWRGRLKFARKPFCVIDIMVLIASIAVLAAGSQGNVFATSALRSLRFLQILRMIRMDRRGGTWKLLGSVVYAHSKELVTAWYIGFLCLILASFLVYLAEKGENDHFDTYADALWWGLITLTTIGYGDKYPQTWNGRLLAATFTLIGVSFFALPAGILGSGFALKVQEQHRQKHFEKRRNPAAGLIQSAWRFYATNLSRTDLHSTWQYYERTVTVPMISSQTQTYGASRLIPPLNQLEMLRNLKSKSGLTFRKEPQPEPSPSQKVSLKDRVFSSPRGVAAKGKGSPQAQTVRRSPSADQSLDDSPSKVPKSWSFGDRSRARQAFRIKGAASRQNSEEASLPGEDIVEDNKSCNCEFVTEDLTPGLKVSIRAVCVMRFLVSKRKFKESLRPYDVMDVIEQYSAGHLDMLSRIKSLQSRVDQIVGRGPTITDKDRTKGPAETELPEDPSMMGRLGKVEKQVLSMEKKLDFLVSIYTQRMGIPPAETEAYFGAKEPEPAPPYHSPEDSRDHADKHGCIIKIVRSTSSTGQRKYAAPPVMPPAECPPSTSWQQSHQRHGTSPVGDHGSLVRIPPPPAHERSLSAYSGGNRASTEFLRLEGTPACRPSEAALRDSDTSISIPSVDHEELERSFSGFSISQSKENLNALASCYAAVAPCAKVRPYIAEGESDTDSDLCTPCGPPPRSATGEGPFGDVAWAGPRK
Sequence of Potassium voltage-gated channel subfamily KQT member 1 (Homo sapiens) + Potassium voltage-gated channel subfamily E member 1 (Homo sapiens) (P51787 whole entry, looked up): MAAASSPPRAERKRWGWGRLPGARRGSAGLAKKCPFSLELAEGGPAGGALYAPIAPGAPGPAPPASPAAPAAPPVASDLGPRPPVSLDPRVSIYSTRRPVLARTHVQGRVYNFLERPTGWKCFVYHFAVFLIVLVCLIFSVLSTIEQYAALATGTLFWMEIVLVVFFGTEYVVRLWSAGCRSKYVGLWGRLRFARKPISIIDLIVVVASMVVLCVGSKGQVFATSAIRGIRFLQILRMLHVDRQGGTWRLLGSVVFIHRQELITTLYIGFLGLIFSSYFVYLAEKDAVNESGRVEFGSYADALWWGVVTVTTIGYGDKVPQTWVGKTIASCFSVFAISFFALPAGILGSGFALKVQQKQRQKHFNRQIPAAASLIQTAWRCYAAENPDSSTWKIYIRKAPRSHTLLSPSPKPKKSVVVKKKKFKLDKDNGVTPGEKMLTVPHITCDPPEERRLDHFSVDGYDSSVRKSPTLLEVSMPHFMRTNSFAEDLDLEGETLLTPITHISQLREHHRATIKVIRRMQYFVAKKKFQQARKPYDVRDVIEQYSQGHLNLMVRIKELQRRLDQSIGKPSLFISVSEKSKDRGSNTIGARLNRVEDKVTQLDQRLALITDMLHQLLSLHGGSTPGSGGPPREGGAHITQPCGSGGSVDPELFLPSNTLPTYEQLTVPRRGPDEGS

This assay concerns the target Potassium voltage-gated channel subfamily KQT member 1 (Homo sapiens) + Potassium voltage-gated channel subfamily E member 1 (Homo sapiens) (UniProt P15382+P51787). The assay is described as follows: activation of human KCNQ1/KCNE1 current – automated patch clamp, CHO cells, selectivity assay for KCNQ2 activator project, dose response (AID 493042). Conditions: series mostly up to 30 µM; potentiation, negative = inhibition: at the top concentration.
Turning to `Cc1cc(C)c(NC(=O)CC(C)(C)C)c(Cl)c1`, the “potentiation, negative = inhibition” value was 46.7.
Under `CCCCC(=O)Nc1c(C)cc(C)cc1Cl` stands -32.8; under `Cc1cccc(C)c1NC(=O)C1CC2CCC1C2` (stereo not drawn), 29.7.
